Source: PubChem BioAssay (National Center for Advancing Translational Sciences (NCATS))
MCF10A rerep: DNA re-replication induction in MCF 10a cells. MCF 10A DNA re-replication, Hoechst nuclear intensity, 48 h. Potency, µM (series often up to 46.1 µM), actives largely listed as activators. hit rate 2.9% among 350,000. AID 624296; further: nearly all actives have a fitted effect of over 50% in size
RORgamma inh: blocks mouse ROR gamma transcriptional activity; P51450; Drosophila S2 Gal4-RORgamma UAS-luciferase reporter, 20 h; Potency, µM (top dose mostly 53.6 µM), hits mostly inhibitors; hit rate 5.4% among 310,000; AID 2551; further: nearly all actives have a fitted effect of over 60% in size
Target sequence (P51450 whole entry, looked up, the tested form may be a part): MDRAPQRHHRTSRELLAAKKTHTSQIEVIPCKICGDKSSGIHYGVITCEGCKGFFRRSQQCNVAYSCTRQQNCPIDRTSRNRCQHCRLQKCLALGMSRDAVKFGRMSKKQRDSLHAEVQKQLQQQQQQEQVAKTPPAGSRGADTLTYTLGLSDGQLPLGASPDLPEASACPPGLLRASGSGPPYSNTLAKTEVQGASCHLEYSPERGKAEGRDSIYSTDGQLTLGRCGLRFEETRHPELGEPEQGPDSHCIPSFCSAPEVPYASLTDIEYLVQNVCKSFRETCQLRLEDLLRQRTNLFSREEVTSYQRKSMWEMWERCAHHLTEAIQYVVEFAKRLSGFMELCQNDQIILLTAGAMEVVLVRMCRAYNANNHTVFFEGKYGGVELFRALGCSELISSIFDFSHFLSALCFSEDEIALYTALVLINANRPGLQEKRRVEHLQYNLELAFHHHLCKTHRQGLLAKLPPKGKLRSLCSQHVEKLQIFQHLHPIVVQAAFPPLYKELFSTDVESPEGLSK
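In this cell-based reporter format, copper sulfate (700 uM final) drives Gal4–ROR gamma fusion expression from a metallothionein promoter in Drosophila Schneider cells; compounds preincubated 1 hr, reporter read after 20 hr at ambient temperature.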
SW480 rerep: inducers of DNA re-replication in SW480 colon cancer cells. SW480 DNA re-replication, Hoechst DNA content imaging, 48 h. Potency, µM (series often up to 46.1 µM), most hits filed as activators. hit rate 1.8% among 340,000; further: nearly all actives have a fitted effect of over 55% in size
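250 cells/well; 23 nL cpd via pin tool; 48 hr, 37 C, 5% CO2; Hoechst 40 min; imager read of total nuclear intensity, ex 405/em 500-530 nm.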
KB-3-1 tox: KB-3-1 parental cell cytotoxicity. KB-3-1 viability, CellTiter-Glo ATP luminescence, 72 h. hit rate 1.4% among 400,000. Potency, µM (series often up to 46.1 µM), usual class: cytotoxic; further: nearly all actives have a fitted effect of over 60% in size
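Parental KB-3-1 adenocarcinoma cells in phenol-red-free DMEM with 10% FBS were pin-treated with compounds at several concentrations, incubated 72 h at 37 °C, and viability read by CellTiter-Glo luminescence; concentration-effect curves were fitted after normalization.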
VP16 counter: counter-screen for ROR gamma inhibitors: Gal4-VP16 reporter; Drosophila S2 Gal4-VP16 UAS-luciferase, luminescence, 20 h; Potency, µM (highest dose often 53.6 µM), most hits filed as inhibitors; hit rate 3.5% among 310,000; AID 2546;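 further: Gal4-VP16 expression switched on by copper sulfate through the metallothionein promoter; nearly all actives have a fitted effect of over 50% in size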
KB-V1 cytotox: kills drug-selected multidrug resistant KB-V1 cells; KB-V1 MDR cells viability, CellTiter-Glo, 72 h; Potency, µM (titrated, usually from 46.1 µM), usual class: cytotoxic; hit rate 3.4% among 400,000; AID 1347076; further: nearly all actives have a fitted effect of over 60% in size
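Cytotoxicity via CellTiter-Glo luminescence after 72 h compound exposure at 37 degrees C. Cells: drug-selected KB-V1 line, DMEM phenol-red free plus 10% FBS. Compounds tested at multiple concentrations; normalized data fitted to concentration-effect curves.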
Numbers stand for hits; 0 = inactive; ? = inconclusive; - = no result shown; [ ] = remark or other dose. Hits are enriched below; roughly 10% of the tested compounds scored in any of these assays. The call rests on the fitted dose curve; in most records, active means well fitted curve in the direction sought with a large enough effect; inconclusive means small, poorly fitted or top-dose-only effect, or another doubt; inactive means no such curve, though single readings can be large; an effect the other way counts as inactive or inconclusive.

SMILES	MCF10A rerep	RORgamma inh	SW480 rerep	KB-3-1 tox	VP16 counter	KB-V1 cytotox
CCc1cc(C(=O)NNC(=S)NCC2CCCO2)cs1 (stereo unspecified)	0	16µM	0	0	0	0
COc1ccc(N2CCN(CC(=O)Nc3sccc3C#N)CC2)cc1	?	0	0	0	0	16.4µM
Cc1nn2c(NCCN3CCOCC3)c3c(nc2c1-c1ccccc1)CCCC3	?	1.6µM	0	0	3.5µM	?
O=C(Nc1cccc(Cl)c1N1CCOCC1)c1ccc([N+](=O)[O-])o1	0	0	0	?	0	0
COc1ccc2[nH]cc(CCNC(=S)NCCc3ccccc3)c2c1	0	11µM	0	0	0	0
CC(=O)OC[C@@H]1CN(Cc2ccccc2)C[C@H](n2cnc3c(N4CCN(c5ccccc5)CC4)ncnc32)O1	-	-	-	0	-	0
COc1ccc2c(c1)C(C)=CC(C)(C)N2S(=O)(=O)c1ccc(Br)cc1	?	0	18µM	4.1µM	0	3.3µM
CC1(C)Cc2ccccc2-c2nnc(SCC(=O)N3CCc4ccccc43)n21	0	0	0	0	0	4.11µM
COc1cc(/C=C2/SC(=S)N(CC(=O)Nc3nc4ccccc4s3)C2=O)cc(OC)c1OC	0	10µM	?	0	0	0
COc1cc(OC)c(-c2nc3cnccc3n2C)cc1OC	0	0	0	0	0	0
COc1ccc(-c2cc(C(F)(F)F)nc(SCC(=O)N(C)Cc3cn(C)nc3C)n2)cc1OC	?	0	0	?	0	18µM
O=C(Nc1nnc(C2=COCCO2)o1)c1ccc(Cl)cc1	0	0.63µM	?	0	0	0
Cc1[nH]n(-c2ccccc2)c(=O)c1C=NCc1ccncc1	0	0	0	0	0	0
Cn1cccc1C(=O)NC(=O)COC(=O)c1ccc(S(C)(=O)=O)cc1	0	-	0	0	-	0
Ic1ccc(/C=C2\C=Cc3ccccc32)cc1	-	-	-	0	-	0
C[C@@]12C(=O)Nc3ccc(Cl)cc3C(=O)N1[C@H]1c3cc(Cl)ccc3OC[C@@H]1[C@@H]2c1ccccc1	0	-	?	0	-	0
O=C(CSC(=S)N1CCOCC1)Nc1nc(=O)c2ccccc2s1	-	12.6µM	-	-	10µM	-
CC(C)CNC(=O)c1cccc(NC(=O)Cc2ccc(Cl)cc2)c1	0	0	0	?	0	5.8µM
CCOc1ccc(S(=O)(=O)Nc2cccc(C(=O)N3CCN(c4ccccn4)CC3)c2)cc1	-	-	-	0	-	?
CCOc1cc(C(=O)OCC(=O)c2c(N)n(C)c(=O)n(C)c2=O)cc(OCC)c1OCC	0	0	0	0	0	18.4µM
CCCCc1c(-c2ccc(OC)c(OC)c2)ncn1CCc1ccccc1OC	-	-	-	?	-	9.2µM
Cc1cccc2nc(CSc3nc4ccccc4[nH]3)cn12	0	0	0	0	0	0
COc1ccc(NC(=O)Nc2ccc(C(C)C)cc2)cc1	0	0	0	0	0	0
CC[C@H](C)[C@@H]1OC(=O)[C@@H](C)[C@@H](CC)NC(=O)[C@H](C)N(C)C(=O)C(C)(C)C(=O)C(C)NC(=O)[C@H](Cc2ccccc2)N(C)C(=O)[C@H](C(C)C)N(C)C(=O)CNC(=O)[C@H](CC(C)C)N(C)C(=O)CNC1=O (stereo partly specified)	-	-	-	1.2µM	-	0
Cc1cc(Cl)ccc1OCC(=O)NCC(c1cccs1)N1CCOCC1 (stereo unspecified)	0	-	0	?	-	7.31µM
SMILES	MCF10A rerep	RORgamma inh	SW480 rerep	KB-3-1 tox	VP16 counter	KB-V1 cytotox
CCCC/C(=N\NC(=O)c1ccc(Br)o1)c1ccccc1	0	0	0	0	0	0
COc1ccc(C(=O)/C=C/c2ccsc2)cc1CSCC(=O)O	18µM	10µM	?	0	10µM	0
COc1ccc2c(Sc3ccccc3)c(C(=O)NCCc3ccc(Cl)cc3)[nH]c2c1	-	-	-	0	-	0
O=C(CSc1nc(N2CCCCC2)nc(N2CCCCC2)n1)N1CCN(c2ccccc2)CC1	0	0	0	?	0	16µM
Cc1cccc(C(=O)n2c(=S)nc3cc(C)ccn32)c1	0	?	0	0	?	0
C=CCC[C@H](CCCCC)OC(=O)/C=C/[C@@H](O)[C@H](O)C[C@H](O)CC=C	-	-	-	0	-	0
